Our source for the z-score and composite z-score values is PubChem BioAssay.

Active and inactive are the calls of the source.

Test [1] can be described thus: optical density shifts of acrAB sulA E. coli – strain DRC41, OD650, 48 h, E. coli filamentation inducer project, primary screen (AID 1152).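 Further: E. coli MC1000 strain DRC41 lacking acrAB efflux pump and sulA.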 The note with it: higher = more signal, called active from +8 up or from −8 down.
The nature of test [2]: probe aLefty1 binding on compound microarray – biochemical, small-molecule microarray, 635/667 nm fluorescence, primary screen (AID 1153).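 Further: score merges spot fluorescence with signal-to-noise ratio from the scanned slide images.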 Conditions: higher = more signal.
Test [3] in a line: plasmodial surface anion channel blockers, osmotic lysis – cell-based, P. falciparum Indochina, OD700, 1 h, primary screen (AID 1154). The note with it: P. falciparum Indochina infected RBC osmotic lysis, higher = more signal, called active from +8 up or from −8 down.
Test [4] is described as follows: plasmodial surface anion channel blockers, osmotic lysis – cell-based, P. falciparum Indochina, OD700, 2 h, primary screen (AID 1155).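 Further: lysis reports solute entry through the parasite surface anion channel PSAC.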 Conditions: P. falciparum Indochina infected erythrocytes, higher = more signal, called active from +8 up or from −8 down.
Test [5] in a line: changes in parasitized red cell lysis, either direction – P. falciparum Indochina, OD700, 3 h, PSAC antagonist project, primary screen (AID 1156). Conditions: P. falciparum-infected erythrocytes, osmotic lysis, higher = more signal, called active from +8 up or from −8 down.
Test [6] in a line: plasmodial surface anion channel blockers, osmotic lysis – cell-based, P. falciparum Indochina, OD700, 18 h, primary screen (AID 1157). Conditions: P. falciparum Indochina infected erythrocytes, osmotic lysis OD700, 18 h; higher = more signal, called active from +8 up or from −8 down.
The nature of test [7]: S6 kinase pathway phospho-S6 level changes – cell-based, A549, cytoblot, luminescence, serum-stimulated, primary screen (AID 1158).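 Further: serum-stimulated A549 lung adenocarcinoma cells; signal is phosphorylated S6 detected by cytoblot immunostaining with HRP secondary.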 Conditions: 5 h, higher = more signal.
In test [8] the target is NADPH oxidase 2 (Homo sapiens) (UniProt P04839). As to the kind of experiment: compounds shifting NOX2 Amplex Red fluorescence – cell-based, HEK293-NOX2, PMA-stimulated, NOX inhibitor project, primary screen (AID 1159). Further: test concentration not given here. The note with it: 45 min, higher = more signal, called active from +8 up or from −8 down.
Chain of NADPH oxidase 2 (Homo sapiens) (P04839 whole entry, looked up): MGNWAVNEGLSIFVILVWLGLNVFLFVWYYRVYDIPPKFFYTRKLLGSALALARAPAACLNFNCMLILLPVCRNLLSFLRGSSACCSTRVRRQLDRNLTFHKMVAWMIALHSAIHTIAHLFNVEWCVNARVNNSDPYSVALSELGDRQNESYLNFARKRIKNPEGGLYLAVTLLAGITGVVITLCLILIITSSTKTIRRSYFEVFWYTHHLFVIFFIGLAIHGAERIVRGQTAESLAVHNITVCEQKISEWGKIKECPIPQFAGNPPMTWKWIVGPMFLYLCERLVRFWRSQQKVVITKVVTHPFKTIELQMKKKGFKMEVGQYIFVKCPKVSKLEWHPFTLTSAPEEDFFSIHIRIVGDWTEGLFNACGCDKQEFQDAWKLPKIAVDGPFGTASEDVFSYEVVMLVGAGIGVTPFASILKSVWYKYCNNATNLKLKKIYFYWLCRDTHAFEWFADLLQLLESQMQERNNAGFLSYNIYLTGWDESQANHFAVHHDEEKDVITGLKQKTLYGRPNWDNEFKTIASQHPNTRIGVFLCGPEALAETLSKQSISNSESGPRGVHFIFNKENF
The target in test [9] is NADPH oxidase 4 (Homo sapiens) (UniProt Q9NPH5). Nature of the test: compounds shifting NOX4 Amplex Red fluorescence – cell-based, HEK293-NOX4, tetracycline-induced, NOX inhibitor project, primary screen (AID 1160). Conditions: HEK293-NOX4, Amplex Red H2O2 fluorescence, 45 min; higher = more signal, called active from +8 up or from −8 down.
Chain of NADPH oxidase 4 (Homo sapiens) (Q9NPH5 whole entry, looked up): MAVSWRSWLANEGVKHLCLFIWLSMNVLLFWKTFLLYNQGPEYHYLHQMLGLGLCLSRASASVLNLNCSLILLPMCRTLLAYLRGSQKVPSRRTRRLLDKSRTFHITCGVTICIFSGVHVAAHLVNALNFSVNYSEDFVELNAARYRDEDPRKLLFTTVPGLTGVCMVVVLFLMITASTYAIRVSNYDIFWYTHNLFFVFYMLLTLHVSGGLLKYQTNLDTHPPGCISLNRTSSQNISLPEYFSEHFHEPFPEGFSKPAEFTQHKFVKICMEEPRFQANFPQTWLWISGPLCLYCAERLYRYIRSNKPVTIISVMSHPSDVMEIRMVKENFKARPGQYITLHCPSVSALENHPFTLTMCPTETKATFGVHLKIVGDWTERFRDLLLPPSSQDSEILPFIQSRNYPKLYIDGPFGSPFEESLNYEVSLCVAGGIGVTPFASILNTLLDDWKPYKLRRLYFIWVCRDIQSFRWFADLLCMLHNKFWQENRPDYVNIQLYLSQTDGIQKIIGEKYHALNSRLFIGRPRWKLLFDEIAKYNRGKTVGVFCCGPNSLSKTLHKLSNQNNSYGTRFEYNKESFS
The target of test [10] is NADPH oxidase 5 (Homo sapiens) (UniProt Q96PH1). Nature of the test: compounds shifting NOX5 Amplex Red fluorescence – cell-based, HEK293-NOX5, NOX inhibitor project, primary screen (AID 1161). The note with it: HEK293-NOX5, ionomycin, 45 min, higher = more signal.
Chain of NADPH oxidase 5 (Homo sapiens) (Q96PH1 whole entry, looked up): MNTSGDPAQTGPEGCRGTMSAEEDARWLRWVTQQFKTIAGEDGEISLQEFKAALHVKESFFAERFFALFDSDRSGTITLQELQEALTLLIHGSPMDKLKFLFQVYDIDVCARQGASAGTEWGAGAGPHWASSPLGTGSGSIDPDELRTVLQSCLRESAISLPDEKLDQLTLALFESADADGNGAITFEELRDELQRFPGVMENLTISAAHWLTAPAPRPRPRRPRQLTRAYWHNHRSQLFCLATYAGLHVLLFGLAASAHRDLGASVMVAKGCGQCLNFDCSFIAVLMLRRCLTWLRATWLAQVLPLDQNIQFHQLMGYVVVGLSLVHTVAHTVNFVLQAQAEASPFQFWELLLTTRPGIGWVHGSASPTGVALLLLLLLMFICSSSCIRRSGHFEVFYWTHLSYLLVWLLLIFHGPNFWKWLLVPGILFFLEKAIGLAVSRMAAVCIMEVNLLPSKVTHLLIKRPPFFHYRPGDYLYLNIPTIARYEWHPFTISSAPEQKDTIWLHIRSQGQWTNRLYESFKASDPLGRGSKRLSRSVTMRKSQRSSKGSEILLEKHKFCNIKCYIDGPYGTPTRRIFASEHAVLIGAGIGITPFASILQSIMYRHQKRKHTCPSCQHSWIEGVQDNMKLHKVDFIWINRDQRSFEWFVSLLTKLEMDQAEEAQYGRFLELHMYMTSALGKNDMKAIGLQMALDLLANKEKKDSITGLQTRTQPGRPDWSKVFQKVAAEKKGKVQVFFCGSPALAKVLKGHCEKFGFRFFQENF
Test [11] is described as follows: compound effects on lung adenocarcinoma cell viability – A549, calcein-AM fluorescence, 48 h, basal, profiling panel (AID 1162). Further: test concentration not given here. The note with it: higher = more signal.
The nature of test [12]: compound effects on differentiated 3T3-L1 adipocyte viability – cell-based, 3T3-L1 adipocytes, calcein-AM fluorescence, 48 h, basal, profiling panel (AID 1163). Further: test concentration not given here. Conditions: 3T3-L1 adipocytes viability, higher = more signal.
Test [13] is described as follows: compound effects on hepatocellular carcinoma cell viability – HepG2, calcein-AM fluorescence, 48 h, basal, profiling panel (AID 1164). Further: test concentration not given here. The note with it: higher = more signal.
Test [14] in a line: compound effects on multiple myeloma cell viability – MM1S, calcein-AM fluorescence, 48 h, basal, profiling panel (AID 1165).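 Further: viability of MM1S multiple myeloma cells under basal unstimulated conditions; test concentration not given here.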 The note with it: higher = more signal.
Test [15] is described as follows: calcein-AM signal in unstimulated myeloma cells – cell-based, calcein-AM fluorescence, 48 h, PK04 Diversity Set, profiling panel (AID 1166).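 Further: cells grown under basal conditions without added stimulus; test concentration not given here.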 The note with it: RPMI8226 myeloma viability, higher = more signal.
Test [16] is described as follows: JC-1 mitochondrial signal, unstimulated HepG2 cells – cell-based, JC-1 fluorescence, 24 h, 100 nL compound, profiling panel (AID 1167). Further: test concentration not given here. The note with it: HepG2 mitochondrial potential, higher = more signal.
A short description of test [17]: JC-1 mitochondrial signal, unstimulated adipocytes – cell-based, JC-1 fluorescence, 3T3-L1 adipocytes, 24 h, 100 nL compound, profiling panel (AID 1168). Further: test concentration not given here. Conditions: JC-1 mitochondrial fluorescence, higher = more signal, called active from +8 up or from −8 down.
Test [18] can be described thus: JC-1 mitochondrial signal, unstimulated myeloma cells – cell-based, JC-1 fluorescence, RPMI8226, 24 h, 100 nL compound, profiling panel (AID 1169). Further: test concentration not given here. Conditions: JC-1 mitochondrial potential fluorescence, higher = more signal.
The nature of test [19]: JC-1 mitochondrial signal, unstimulated MM1S myeloma – cell-based, JC-1 fluorescence, 24 h, 100 nL compound, profiling panel (AID 1170). Further: test concentration not given here. Conditions: MM1S mitochondrial potential, higher = more signal.
Test [20] can be described thus: resazurin metabolic signal in A549 cells – cell-based, resazurin fluorescence, 24 h, PK04 Diversity Set, profiling panel (AID 1171). Further: test concentration not given here. The note with it: A549 viability, higher = more signal, called active from +8 up or from −8 down.

For `CC1CC/C=C\[C@H]2OC34C=CCN(CCN5CCOCC5)C(=O)[C@H]3N(CCCO)C(=O)[C@@H]4C2C(=O)O1` (stereo not given in full), the z-score in test [1] is -0.576 (inactive); in test [3] it was 0.811 (inactive); in test [4], 0.354 (inactive); in test [5], -0.513 (inactive); in test [6], 0.136 (inactive); in [7] it was 1.38. In addition, the z-score in test [8] was 0.638 (inactive); in test [9], -1.71 (inactive); in test [10], 0.947; in test [11], -0.451; in test [12] it was 0.483; in test [13] it was -0.723. Further, the z-score is 1.22 in test [14]; 0.42 in [15]; -0.734 in [16]; -0.711 (inactive) in test [17]; 0.741 in test [18]; 0.649 in test [19]. The z-score in test [20] is -0.467 (inactive). In test [2], this molecule registered a composite z-score of -0.0518.
As to `CCOC(=O)c1cn(C[C@H](Cc2ccccc2)NC(=O)N[C@H](CO)CCc2oc(C(C)=O)c(C(=O)OC)c2C(=O)OC)nn1`, the z-score in test [1] was -0.427 (inactive); in test [3], 1.14 (inactive); in test [4], -1.06 (inactive); in test [5], 0.661 (inactive); in test [6] it was -0.473 (inactive); in test [7], 0.0878. Also, the z-score in test [8] was -3.04 (inactive); in test [9] it was -3.25 (inactive); in test [10], -1.9; in test [11], -0.462; in test [12] it was 1.16; in [13] it was 0.0702. Further, the z-score in test [14] is -0.0594; in [15] it was -1.88; in test [16] it was -1; in test [17], 0.871 (inactive); in [18], -0.44; in test [19], -0.0478. Besides, the z-score in test [20] is -0.636 (inactive). The same molecule registered a composite z-score in test [2] of 0.143.
On to `O=C(NC1CC1)[C@@H]1c2ccccc2C(=O)N(CC23CC4CC(CC(C4)C2)C3)[C@H]1c1ccc(CO)cc1`, for which the z-score was 0.268 (inactive) in [1]; 1.56 (inactive) in test [3]; 0.464 (inactive) in test [4]; 1.48 (inactive) in [5]; 0.181 (inactive) in [6]; 0.268 in [7]. The z-score in [8] is 0.507 (inactive); in test [9] it was 0.157 (inactive); in test [10] it was 0.412; in test [11], 0.554; in test [12], 0.875; in test [13] it was 0.232. Moreover, the z-score in test [14] was 0.0732; in test [15] it was 0.202; in [16], 1.49; in test [17] it was 0.397 (inactive); in [18] it was 0.555; in test [19], -0.467. In addition, the z-score in test [20] was 1.5 (inactive). For the same molecule, in test [2], the composite z-score turned out to be 0.284.
Regarding `CCOC(=O)C[C@H]1[C@H](OC(=O)c2ccccc2-c2ccccc2)[C@@H](NC(=O)c2ccc3ccccc3c2)c2cc(OCCCO)ccc2N1C(=O)Cc1ccc(OC)cc1`, the z-score in [1] was -0.878 (inactive); in test [3], 4.15 (inactive); in [4], 0.403 (inactive); in [5], -0.681 (inactive); in test [6] it was 0.281 (inactive); in test [7] it was 0.12. The z-score in [8] was 0.0357 (inactive); in [9], 1.02 (inactive); in test [10], 1.01; in test [11] it was 0.0867; in test [12], 0.152; in test [13], 0.278. The z-score in test [14] is 0.306; in [15], -0.543; in [16], -0.175; in [17], 0.367 (inactive); in [18], -0.49; in test [19], 0.0571. In [20], the z-score was -0.439 (inactive). The same molecule yielded a composite z-score in test [2] of -0.241.
Take `COc1ccc(NN2C(C(O)c3ccc(I)cc3)C=CC3C(=O)N(C4CCCCC4)C(=O)C32)cc1` (stereo not given): the z-score is -0.111 (inactive) in test [1]; 3.84 (inactive) in test [3]; 1.16 (inactive) in [4]; -0.0985 (inactive) in [5]; 0.706 (inactive) in test [6]; -0.569 in test [7]. Also, the z-score in test [8] was 0.0194 (inactive); in test [9] it was -0.672 (inactive); in [10], -1.16; in [11], -0.302; in test [12] it was -0.971; in test [13], 0.181. The z-score is -1.06 in [14]; 0.295 in test [15]; 0.126 in test [16]; 0.0889 (inactive) in test [17]; 0.0764 in test [18]; -1.65 in test [19]. In [20], the z-score was 1.47 (inactive). In addition, in [2], the composite z-score is 0.425.
`O=C1N(Cc2ccccc2)c2ccccc2C[C@@]12COC(c1ccc(OCCCO)cc1)=N2`: the z-score is 0.0226 (inactive) in [1]; 25.5 (active) in test [3]; 10.1 (active) in test [4]; 3.4 (inactive) in test [5]; 1.33 (inactive) in [6]; 0.255 in [7]. In addition, the z-score in test [8] was -0.231 (inactive); in [9], -0.221 (inactive); in [10], -1.79; in [11] it was -0.633; in test [12], 0.629; in [13], -0.409. Also, the z-score is -2.94 in test [14]; -1.19 in test [15]; -1.08 in test [16]; -0.382 (inactive) in test [17]; -0.907 in test [18]; -0.589 in [19]. For the same molecule, the z-score in test [20] is 1.41 (inactive). Moreover, the composite z-score in [2] came to 0.391.
As for `Cc1ccccc1C(O)C1C=CC2C(=O)N(c3ccccc3)C(=O)C2N1Nc1ccccc1` (stereo not given), the z-score in [1] was -0.29 (inactive); in test [3], 20.1 (active); in test [4], 3.73 (inactive); in test [5], 0.214 (inactive); in test [6], 1.59 (inactive); in [7], -0.495. Further, the z-score was -1.85 (inactive) in [8]; -2.96 (inactive) in test [9]; -2.44 in test [10]; -0.0545 in [11]; -1.17 in test [12]; 1.8 in test [13]. Besides, the z-score in test [14] was 0.928; in test [15], -0.645; in test [16], -0.978; in test [17], -0.703 (inactive); in test [18] it was -0.318; in [19], -0.638. The z-score in test [20] is 0.0292 (inactive). Further, the composite z-score in test [2] stood at 0.271.
For the molecule `O=C1NC(=O)C2C1C=CC(C(O)c1ccc([N+](=O)[O-])cc1)N2Nc1ccccn1` (stereo not given), the z-score is -0.55 (inactive) in test [1]; 0.406 (inactive) in test [3]; 0.74 (inactive) in [4]; 0.067 (inactive) in test [5]; 0.581 (inactive) in test [6]; -0.466 in test [7]. For the same molecule, the z-score in [8] was -0.728 (inactive); in test [9], -2.61 (inactive); in [10] it was -1.96; in test [11], 0.0411; in [12], -0.379; in [13] it was -0.357. Besides, the z-score in test [14] is -0.492; in test [15] it was -1.07; in [16] it was -0.969; in test [17], -0.713 (inactive); in test [18], -0.284; in test [19], 0.339. For the same molecule, the z-score in test [20] is -0.0648 (inactive). In test [2], this molecule registered a composite z-score of -0.112.
With `COCCCNC(=O)[C@@]1(CCC(=O)OC(C)(C)C)COC(c2ccc(OCCCO)cc2)=N1`, the z-score in [1] is 0.42 (inactive); in [3] it was 23.6 (active); in test [4], 4.91 (inactive); in test [5] it was 0.873 (inactive); in [6], 0.766 (inactive); in [7], -0.169. In addition, the z-score in test [8] is -2.51 (inactive); in test [9], 0.195 (inactive); in test [10], -0.0784; in test [11], -0.487; in test [12], 0.129; in test [13], -0.642. Further, the z-score in [14] is -1.43; in [15] it was -0.24; in test [16], 0.195; in test [17], -1.05 (inactive); in [18], -0.438; in test [19] it was 0.012. Further, in [20], the z-score was 2.45 (inactive). For the same molecule, the composite z-score in test [2] was found to be 0.205.
